Laboratory results published in PubChem BioAssay AID894 (National Center for Advancing Translational Sciences (NCATS), 2007).
Several values for one entry are separate records, joined by “and”; a condition that tells them apart may be missing. Identical values can stand only once. The campaign covered roughly 150,000 compounds. About 6,500 (4.3%) were called active. About 12% were inconclusive and are not listed. Shown is part of a subset that was picked to be rich in actives. A number with no mark means an inactive call. Calls come from the whole dose curve; as a rule, active = well fitted inhibition curve with a large enough effect (not every such curve was filed as active); inconclusive = small, poorly fitted or top-dose-only effect, or another doubt; inactive = no such curve, though single readings can be large or run the other way.

target: 15-hydroxyprostaglandin dehydrogenase [NAD(+)] (Homo sapiens) (UniProt P15428); assay: qHTS Assay for Inhibitors of HPGD (15-Hydroxyprostaglandin Dehydrogenase); settings: purified HPGD, NADH fluorescence kinetic, PGE2 substrate; activity change, negative = inhibition: stronger effect = lower value
Summary of the method: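 20 nM HPGD preincubated 15 min at room temperature with compound in 50 mM Tris-HCl pH 8, 0.01% Tween 20. Started with 1 mM NAD+ and 30 uM prostaglandin E2; NADH fluorescence (360/450 nm) read 5 times over 30-s intervals, last minus first.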
% is set by controls: 0 for no effect and ±100 for the full control effect; potency is the fitted concentration of half-maximal effect.

Sequence of 15-hydroxyprostaglandin dehydrogenase [NAD(+)] (Homo sapiens) (P15428 whole entry, looked up): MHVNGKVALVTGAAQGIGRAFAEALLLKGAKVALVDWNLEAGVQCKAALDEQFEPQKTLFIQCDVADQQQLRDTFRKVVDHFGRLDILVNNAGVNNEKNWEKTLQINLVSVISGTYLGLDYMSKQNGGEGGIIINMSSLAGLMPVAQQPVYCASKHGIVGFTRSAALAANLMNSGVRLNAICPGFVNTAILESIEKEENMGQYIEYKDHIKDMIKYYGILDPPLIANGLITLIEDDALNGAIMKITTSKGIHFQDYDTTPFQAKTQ

Row | Structure (SMILES) | Potency | activity change, negative = inhibition
1 | Cn1c(=O)c2c(nc(Br)n2CCSc2nc3ccccc3o2)n(C)c1=O | 31.6 µM (active) | –
2 | O=C(COC(=O)[C@H](Cc1ccccc1)NC(=O)c1cccs1)Nc1cc(F)ccc1F | – | 2.87%
3 | Cc1nnc(SCc2cc(=O)[nH]c(N3CCN(Cc4ccccc4)CC3)n2)s1 | 10 µM (active) | –
4 | Cc1cnc(NC(=O)CSc2nnc(-c3ccc(Cl)cc3Cl)n2N)s1 | 25.1 µM (active) | –
5 | C[C@H]1Cc2c(-c3ccccc3)nc3c(c2CO1)CN(C(=O)C1CC1)CC3 | – | -5.41%
6 | CCn1c(SCC(=O)NCC2CCCO2)nc2cc(S(=O)(=O)N3CCCCC3)ccc21 (stereo not drawn) | – | -12.7%
7 | N#Cc1c(NC(=O)c2ccc(N3CCOCC3)c([N+](=O)[O-])c2)sc2c1CCCC2 | – | -10.9%
8 | CC(=O)c1c(Nc2ccccc2)sc(C(=O)c2ccccc2)c1C | – | -1.98%
9 | C=CCn1c(SCC(=O)Nc2nc3ccccc3s2)nnc1-c1ccccc1O | – | -10.2%
10 | N#Cc1ccsc1NC(=O)CN1CCCCC1 | – | -11.5%
11 | Cc1c(NC(=S)Nc2ccccc2)c(=O)n(-c2ccccc2)n1C | – | -3.36%
12 | CCCCCn1c(SCCC(C)C)nc2c1c(=O)[nH]c(=O)n2C | 20 µM (active) | –
13 | O=C(NC1CC1)c1cccc(Br)c1 | – | -26.7%
14 | CCc1ccccc1NC(=O)CN(C)C(=O)COc1ccc(C)nc1[N+](=O)[O-] | – | -2.83%
15 | Cc1ccccc1-n1nc(C)c2cc(C(=O)NC3CC3)sc21 | 22.4 µM (active) | –
16 | CC(Sc1cccc[n+]1[O-])C(=O)Nc1cccc(S(=O)(=O)N2CCOCC2)c1 (stereo not drawn) | – | -20.6%
17 | COC(=O)C1=C(C(=O)OC)[C@@H]2Nc3ccccc3[C@@]23C[C@@H](C(=O)OC)N(S(=O)(=O)c2ccc([N+](=O)[O-])cc2)C3=N1 | – | -10.9%
18 | Cc1nnc(SCC(=O)N2CCc3ccccc3C2)s1 | – | -6.45%
19 | Cc1ccc(-c2c(C)n([O-])c3c([n+]2=O)CCC3)cc1 | – | -24.7%
20 | O=C(COC(=O)c1cc(-c2cccs2)nn1-c1ccccc1)Nc1cc([N+](=O)[O-])ccc1Cl | – | -0.873%
21 | CC(Nc1oc(-c2ccccc2)nc1-c1ccccc1)c1ccccc1 (stereo not drawn) | – | 0.641% and -7.86%

Row | Structure (SMILES) | Potency | activity change, negative = inhibition
22 | Nc1nc(NC(=O)/C=C/c2ccccc2)nn1-c1ccccc1 | – | -3.01%
23 | CCN(C(=O)COC(=O)c1c(NC(C)=O)sc(C)c1C)C1CCS(=O)(=O)C1 (stereo not drawn) | – | -23.1%
24 | CCCc1cc(=O)[nH]c(SCc2cc(=O)oc3c(C)c(C)ccc23)n1 | 3.55 µM (active) | –
25 | Cc1ccc2[nH]c(=O)c(CC=C(Cl)Cl)c(C)c2c1 | – | -6.58%
26 | COc1ccc(/C=C/C(=O)NC(=S)NN2CCCCC2c2cccnc2)cc1 (stereo not drawn) | – | -29.9%
27 | COc1ccc(OCc2cn3c(C)cc(C)nc3n2)cc1 | – | -7.95%
28 | O=C(C1CC1)N1CCN=C1SCc1ccc(Cl)cc1 | – | -17.7%
29 | CCOC(=O)C(C)Sc1nnc(CSc2nc3nc(C)cc(C)n3n2)o1 (stereo not drawn) | – | -7.77%
30 | O=C(NCC1CCCO1)C(C(=O)c1ccccc1)n1cc(Cl)ccc1=O (stereo not drawn) | – | -7.62%
31 | O=C(Cc1cccs1)N/N=C/c1ccc(OCc2ccccc2)cc1 | – | -20.3%
32 | CC(=O)CC(c1ccccc1)C1C(=O)Oc2ccccc2C1=O (stereo not drawn) | – | -12.2%
33 | Cc1cc(C)c(C#N)c(SCS(=O)c2ccc(C(C)(C)C)cc2)n1 (stereo not drawn) | 15.8 µM (active) | –
34 | CCCCOc1ccc(C(=O)NCc2ccncc2)cc1 | – | -5.73%
35 | CCSC(C)CC1C/C(=N/O)c2c(C)noc2C1 (stereo not drawn) | 25.1 µM (active) | –
36 | O=C(c1cccs1)n1nc(NCc2ccccc2)nc1NCc1ccccc1 | – | -18.3%
37 | COc1cc(NS(=O)(=O)c2ccccc2)ccc1-n1nc(C)cc1C | – | -3.88%
38 | Cc1cccn2c(=O)c(/C=C(\C#N)S(=O)(=O)c3ccc(Cl)cc3)c(N3CCC(C(N)=O)CC3)nc12 | 15.8 µM (active) | –
39 | O=C1c2ccccc2S(=O)(=O)N1CC(O)Cn1c2ccccc2c2ccccc21 (stereo not drawn) | 8.91 µM (active) | –
40 | c1ccc2[nH]c(-c3nc4ccccc4[nH]3)nc2c1 | – | -25.9%
41 | CC1=C(C(N)=O)C(c2ccc3c(c2)OCO3)n2nc(-c3cccc(C)c3)nc2N1 (stereo not drawn) | – | -3.51%
42 | O=C(CN1CCN(c2ccc(O)cc2)CC1)Nc1cc(S(=O)(=O)N2CCOCC2)ccc1Cl | – | -5.21%

Row | Structure (SMILES) | Potency | activity change, negative = inhibition
43 | COc1ccc(-c2[nH]ncc2/C=N/NC(=O)c2cc(Br)ccc2O)c(OC)c1 | – | -16.3%
44 | NS(=O)(=O)c1ccc(CCNC(=O)Nc2ccc(Cl)cc2)cc1 | – | -8.27%
45 | CC(C)CNC(=S)Nc1ccc(F)cc1 | – | -4.13%
46 | CCCN=C1NC(=O)C(CC(=O)NCCc2ccc(OC)c(OC)c2)S1 (stereo not drawn) | – | -5.13%
47 | C=CCC1CCC(=O)N2CCCC12 (stereo not drawn) | – | -1.41%
48 | Cc1ccc(NC(=O)CSCC(=O)N2CCOCC2)cc1 | – | 2.74%
49 | CCOc1ccccc1N1CCN(C(=S)Nc2ccc(S(N)(=O)=O)cc2)CC1 | – | -4.15%
50 | O=[N+]([O-])c1c(NCCO)cc(Sc2nc3ccccc3s2)c2nonc12 | 11.2 µM (active) | –
51 | C=C(C)C(=O)c1ccc(F)cc1 | – | -9.12%
52 | Cn1nnc(NC(=O)CSc2ncn[nH]2)n1 | – | -3.42%
53 | COCCNc1cc(NCCOC)c([N+](=O)[O-])cc1[N+](=O)[O-] | – | -9.02%
54 | Cc1nnc(SCC(=O)NC2CCCC2)s1 | 28.2 µM (active) | –
55 | O=C(c1ccc(S(=O)(=O)N2CCOCC2)cc1)N1CCN(c2ccccc2)CC1 | – | -5.22%
56 | c1ccc(Nc2n[nH]nc2-c2ccccc2)cc1 | 14.1 µM (active) | –
57 | Cc1cc(C)cc(NC(=S)NCCCN2CCOCC2)c1 | – | -3.2%
58 | O=C(O)c1ccc(N=NN2CCOCC2)cc1 | – | -13.6%
59 | CCOC(=O)C1CCCN(C(=O)C2CCN(c3nnc(-n4cccc4)s3)CC2)C1 (stereo not drawn) | – | -22.6%
60 | Cc1ccc(Oc2ccc(N)cc2)cc1 | – | -24%
61 | CCCCOc1ccc(C(=O)NCC(=O)OCC(=O)N2CCN(S(=O)(=O)c3ccc(C)cc3C)CC2)cc1 | – | -0.54%
62 | Cc1cc(C)c(C#N)c(SCc2ccccc2C(=O)O)n1 | – | -15%
63 | Cc1ccc(-n2c(C)cc(C(=O)CSc3nnc4ccccn34)c2C)cc1 | – | -16.1%
